The values below come from PubChem BioAssay (NCI).

Molecules are shown by their SMILES. About 83,000 compounds went through this panel and 20% of them were active in at least one assay; those are over-represented in the sample as a whole.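 Cell lines were cultured in 96-well plates, exposed to a single compound concentration, and assessed for percent growth 48 hours later.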 Unmarked numbers belong to inactive results. Activity calls are given as the source filed them. Rule for the calls: active = growth percent below 10; inactive = the rest.

Some test systems named below: NCI-H23 lung; NCI-H226 lung; NCI-H322M lung; HOP-62 NSCLC; NCI-H460 lung; HOP-92 NSCLC; NCI-H522 lung; A549/ATCC NSCLC; 786-0 renal; COLO 205 colon; DU-145 prostate; K-562 leukemia; MALME-3M melanoma; MDA-MB-231 breast; RXF 393 renal; SF-268 CNS; SF-295 CNS; SF-539 CNS; UACC-257 melanoma; M14 melanoma.
Common to all, as to assay: NCI-60 one-dose screen, 48 h (100 = growth as untreated, 0 = no growth, -100 = all killed)
What all share (settings): 10 µM unless noted

Take `O=C1/C(=C/C=C/c2ccco2)SC(=S)N1Cc1ccccc1`: the growth is 89.6% in the test on NCI-H23 lung; 95.2% with NCI-H226 lung; 91.8% in the test on NCI-H322M lung; 105% in the test with HOP-62 NSCLC; 95.2% with NCI-H460 lung; 87.1% in the test on HOP-92 NSCLC. The growth with NCI-H522 lung was 98.4%; in the test on A549/ATCC NSCLC, 93.7%; in the test with 786-0 renal it was 101%; with COLO 205 colon, 121%; in the test on DU-145 prostate, 93.8%; with K-562 leukemia, 71.2%. Besides, the growth in the test with MALME-3M melanoma was 87.2%; in the test with MDA-MB-231 breast it was 92.7%; with RXF 393 renal, 95.3%; in the test on SF-268 CNS, 89.7%; in the test on SF-295 CNS it was 97%; in the test with SF-539 CNS, 101%. Besides, the growth in the test on UACC-257 melanoma is 91.6%; in the test on M14 melanoma, 92.1%.

Consider `NS(=O)(=O)c1nnc(/N=C/c2c(O)[nH]c3ccccc23)s1`, for which the growth was 96.3% in the test on NCI-H23 lung; 95% with NCI-H226 lung; 104% in the test on NCI-H322M lung; 86.6% in the test with HOP-62 NSCLC; 105% in the test on NCI-H460 lung; 88.1% in the test with HOP-92 NSCLC. The growth was 99.9% with NCI-H522 lung; 108% in the test on A549/ATCC NSCLC; 98.2% with 786-0 renal; 115% in the test on COLO 205 colon; 114% in the test on DU-145 prostate; 110% in the test on K-562 leukemia. Also, the growth in the test on MALME-3M melanoma is 109%; in the test on MDA-MB-231 breast, 92.3%; with RXF 393 renal it was 118%; in the test on SF-268 CNS, 102%; with SF-295 CNS, 99.2%; in the test with SF-539 CNS it was 96.3%. Moreover, the growth in the test on UACC-257 melanoma is 107%; in the test on M14 melanoma it was 94%.

Regarding `COc1cc(OC)cc(-c2cc(-c3c[nH]c4ccccc34)nc(-c3c[nH]c4ccccc34)c2C#N)c1`, the growth in the test on NCI-H23 lung is 104%; in the test on NCI-H226 lung it was 87.3%; with NCI-H322M lung, 105%; in the test with HOP-62 NSCLC it was 96.3%; in the test with NCI-H460 lung it was 103%; in the test with HOP-92 NSCLC, 95%. Besides, the growth with NCI-H522 lung was 92.1%; with A549/ATCC NSCLC, 98.5%; in the test with 786-0 renal, 105%; in the test with COLO 205 colon, 110%; in the test with DU-145 prostate, 101%; in the test with K-562 leukemia, 93.2%. In addition, the growth in the test on MALME-3M melanoma is 108%; with MDA-MB-231 breast, 101%; in the test with RXF 393 renal it was 108%; with SF-268 CNS it was 100%; in the test with SF-295 CNS it was 101%; in the test on SF-539 CNS, 94.2%. Besides, the growth with UACC-257 melanoma is 112%; in the test with M14 melanoma, 95%.

As for `Oc1ccc(-c2nc3ccc(/C(=N\N=C\c4ccc(Cl)cc4)c4ccccc4)cc3[nH]2)cc1`, the growth with NCI-H23 lung is 94.8%; with NCI-H226 lung, 80.7%; in the test with NCI-H322M lung it was 93.7%; in the test on HOP-62 NSCLC it was 100%; in the test with NCI-H460 lung, 86.4%; in the test with HOP-92 NSCLC, 118%. Besides, the growth is 74.6% in the test with NCI-H522 lung; 89.2% with A549/ATCC NSCLC; 66.5% in the test on 786-0 renal; 54% in the test on COLO 205 colon; 88.3% in the test with DU-145 prostate; 70.8% in the test with K-562 leukemia. Besides, the growth is 101% in the test on MALME-3M melanoma; 91.1% with MDA-MB-231 breast; 93.5% in the test with RXF 393 renal; 90.9% in the test on SF-268 CNS; 82.6% with SF-295 CNS; 87% in the test on SF-539 CNS. Moreover, the growth in the test with UACC-257 melanoma was 92%; with M14 melanoma it was 63.5%.

`C/C(=C(/C)C1CC1CCNC1CCC(NC(=O)OC(C)(C)C)CC1)c1ccccc1` (stereo not given): the growth was 70.8% with NCI-H23 lung; 80.1% in the test on NCI-H226 lung; 89.2% with NCI-H322M lung; 84.4% in the test with HOP-62 NSCLC; 57.6% with NCI-H460 lung; 54.8% in the test with HOP-92 NSCLC. The growth with NCI-H522 lung is 68.6%; in the test on A549/ATCC NSCLC, 73.4%; in the test with 786-0 renal, 65.6%; with COLO 205 colon, -56% (active); with DU-145 prostate, 84.6%; in the test with K-562 leukemia it was 0.99% (active). Besides, the growth in the test with MALME-3M melanoma is 36.6%; in the test with MDA-MB-231 breast, 72.9%; in the test on RXF 393 renal, 42.7%; in the test on SF-268 CNS, 84.7%; in the test on SF-295 CNS it was 77.8%; in the test with SF-539 CNS, 63.5%. The growth with UACC-257 melanoma is 55.4%; in the test with M14 melanoma it was 21.3%.

For `O=C(CCCCCCN1CC(=O)N2[C@@H](c3ccccc3Br)c3[nH]c4ccccc4c3C[C@H]2C1=O)NO`, the growth in the test with NCI-H23 lung was 63.9%; with NCI-H226 lung it was 99.7%; in the test with NCI-H322M lung, 66.1%; in the test with HOP-62 NSCLC, 61.5%; with NCI-H460 lung, 51.8%; in the test on HOP-92 NSCLC it was 29%. Besides, the growth in the test on NCI-H522 lung was -5.74% (active); in the test with A549/ATCC NSCLC, 88.4%; in the test with 786-0 renal, 87.3%; with COLO 205 colon, 42.8%; in the test with DU-145 prostate, 62.7%; in the test on K-562 leukemia, 22.6%. In addition, the growth was 14.4% with MALME-3M melanoma; 50% with MDA-MB-231 breast; 43.1% in the test on RXF 393 renal; 79.6% with SF-268 CNS; 55.3% in the test on SF-295 CNS; 51% in the test on SF-539 CNS. The growth is 39.9% in the test with UACC-257 melanoma and 42.1% with M14 melanoma.

Turning to `CN1CCN(c2ccc(Nc3nc(NCCNC(=O)c4ccccc4)c4sccc4n3)cc2)CC1`, the growth in the test with NCI-H23 lung was 74.2%; in the test on NCI-H226 lung it was 108%; in the test on NCI-H322M lung, 85.2%; in the test with HOP-62 NSCLC, 104%; with NCI-H460 lung, 74%; in the test with HOP-92 NSCLC it was 69.4%. Also, the growth in the test on NCI-H522 lung was 68.4%; in the test with A549/ATCC NSCLC it was 67.4%; in the test on 786-0 renal, 45.6%; in the test on COLO 205 colon it was 56.5%; in the test with DU-145 prostate, 79.4%; with K-562 leukemia it was 8.82% (active). Moreover, the growth was 30.6% in the test on MALME-3M melanoma; 54.3% in the test on MDA-MB-231 breast; 33.8% in the test on RXF 393 renal; 64.6% in the test with SF-268 CNS; 76.9% in the test with SF-295 CNS; -75.4% (active) in the test with SF-539 CNS. The growth in the test with UACC-257 melanoma is 33.3%; in the test on M14 melanoma it was 27.8%.
